Bioassay records: PubChem, National Center for Advancing Translational Sciences (NCATS)
Only some compounds are listed: those with a hit (about 22% of all), similar ones and a draw of the others.
LmPK inhibitor – blocks Leishmania mexicana pyruvate kinase activity; Q27686; purified LmPK, Kinase-Glo ATP luminescence, 1 h; Potency, µM (top dose mostly 57.5 µM), for inactives: at the top dose activity change, negative = inhibition, usual class: inhibitors; 290,000 tested, 0.37% active; AID 1721; further: potency means the concentration at half of the fitted maximal effect; on the % scale 0 is the no-effect control and ±100 the full control effect
Target sequence (Q27686 whole entry, looked up): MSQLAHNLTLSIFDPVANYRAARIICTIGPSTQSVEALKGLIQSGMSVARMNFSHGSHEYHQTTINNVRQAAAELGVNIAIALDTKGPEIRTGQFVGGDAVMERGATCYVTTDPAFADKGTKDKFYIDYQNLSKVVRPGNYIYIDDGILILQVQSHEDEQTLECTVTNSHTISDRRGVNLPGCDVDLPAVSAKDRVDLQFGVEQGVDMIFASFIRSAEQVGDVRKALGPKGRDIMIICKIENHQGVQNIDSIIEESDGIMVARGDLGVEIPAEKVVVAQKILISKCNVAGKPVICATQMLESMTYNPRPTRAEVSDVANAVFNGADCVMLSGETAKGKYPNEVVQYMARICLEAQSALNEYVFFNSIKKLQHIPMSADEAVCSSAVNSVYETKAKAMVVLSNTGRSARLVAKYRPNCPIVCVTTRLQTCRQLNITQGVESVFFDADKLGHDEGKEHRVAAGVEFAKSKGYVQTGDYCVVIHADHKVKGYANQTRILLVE
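qHTS format; LmPK 0.1 nM; substrates PEP 0.5 mM and ADP 0.1 mM. One-hour room-temperature incubation, then coupled luciferase luminescence; 0.5 nM enzyme wells mark activation.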
Shiga inhibitor – Shiga toxin inhibition; Vero cells, Shiga toxin protein synthesis inhibition reporter; inhibition, % at 38.7 µM; 290,000 tested, 9.2% active; in the data active means inhibition mostly above about 28%, no sharp cut-off; inactive means mostly below about 43%; further: 0% is about no effect
Pf growth 96h – P. falciparum growth inhibition at 96 hour, primary screen for plastid delayed-death inhibitors. P. falciparum luciferase reporter growth, 96 h. Potency, µM (top dose mostly 28.7 µM), inactives show top-dose activity change, negative = inhibition, hits mostly inhibitors. 320,000 tested, 6.9% active. AID 504834; further: potency means the concentration at half of the fitted maximal effect; on the % scale 0 is the no-effect control and ±100 the full control effect
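Two-generation exposure (96 h) targets delayed-death phenotype. Reporter parasites carrying integrated firefly luciferase, in red cells at 2% hematocrit and 0.05% parasitemia final, kept at 37 C, 5% CO2; luminescence loss indicates inhibition.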
Pf growth 48h – P. falciparum growth inhibition at 48 hours (one generation); Potency, µM (titrated, usually from 28.7 µM), inactives show at the highest dose activity change, negative = inhibition, hits mostly inhibitors; 310,000 tested, 5.9% active; AID 504832; P. falciparum luciferase growth in erythrocytes, 48 h; further: potency means the concentration at half of the fitted maximal effect; on the % scale 0 is the no-effect control and ±100 the full control effect
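Luciferase-expressing parasites in RBCs, 2% Hct / 0.1% parasitemia final; RPMI 1640 + 0.5% Albumax; 37 C, 5% CO2, one generation; luminescence read-out, lower signal = inhibition.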
CHX counter – affects cycloheximide protein synthesis inhibition readout, counter-screen; cell reporter, cycloheximide protein synthesis inhibition counterscreen; max response, %; 300,000 tested, 12% active; AID 2314; in the data active means max response mostly above about 13%, no sharp cut-off; inactive means mostly below about 14%; further: read at 38.3 µM for the half of the compounds with a filed dose; 0% is about no effect
Numbers without * were called inactive; i = inactive; ? = inconclusive; . = no result shown; + = active, no number; [ ] = another dose, or the depositor's remark. Unless noted, the call rests on the fitted dose curve; in most records, active means well fitted inhibition curve with a large enough effect; inconclusive means small, poorly fitted or top-dose-only effect, or another doubt; inactive means no such curve, though single readings can be large or run the other way.

SMILES	LmPK inhibitor	Shiga inhibitor	Pf growth 96h	Pf growth 48h	CHX counter
CN(NC1CC(=O)N(c2ccccc2)C1=O)c1ccccc1 (centres undefined)	1%	1	?	21%	12
CCc1ccccc1NC(=O)Nc1ccon1	2%	-6	3%	64%	3
COc1ccc(/C=N/NC(=O)CN2CCSCC2)cc1C	-2%	26	7%	16%	18*
C=CCOc1c(Br)cc(CNc2ccc(NC(=O)C(C)C)cc2)cc1OCC	-1%	16	13µM*	-8%	-1
Cc1ccsc1C(=O)N(CC(C)C)c1c(N)n(Cc2ccccc2)c(=O)[nH]c1=O	-6%	22	-22%	?	1
O=C(O)c1ccc(COc2ccccc2/C=C2/NC(=O)N(c3cccc(Cl)c3)C2=O)cc1	3%	23	?	18%	-3
CC1=NN(C(=O)c2ccccc2Cl)C(O)(c2ccccc2)C1 (centres undefined)	1%	-4	?	5%	2
Cc1ccc(CNS(=O)(=O)NCc2ccc(Cl)cc2)cc1	-1%	-8	0%[1.15 µM]	13%	-5
CCCCC(c1nnnn1C1CCCC1)N1CCN(C(=O)c2ccco2)CC1 (centres undefined)	1%	19	.	2.1µM*	8
CCN(CC)c1ccc(/C=N/O)cc1	4%	41	63%	32%	17*
CCOc1ccc(-c2nnc(NC3=NCCCCC3)o2)cc1	-8%	73*	.	103%	41*
Cc1ccc(NC(=O)CSc2nnnn2-c2cccnc2)c(C)c1	-3%	-5	12%	7%	-8
CCc1ccc(C(=O)COC(=O)c2ccc(-c3nnc(-c4ccccc4)o3)cc2)cc1	-2%	17	159%	57%	11
COc1ccc2nc(SCc3cccc(C)c3)nc(C)c2c1	7%	62*	?	134%	27*
COc1ccc(C(=O)N/C(=C\c2cn(C)c3ccccc23)C(=O)NCCCn2ccnc2)cc1	5%	19	?	?	-2
O=C(CCn1cccc1)NCc1ccccc1	-3%	6	8.3µM*	34%	16
COc1ccccc1/C=C(/C(=O)OCC(=O)N(C)Cc1ccccc1)c1ccccc1	-1%	-5	22%	4%	9
CCOC(=O)c1c(-c2ccc(-c3ccccc3)cc2)csc1NC(=O)c1cccc(N2C(=O)CCC2=O)c1	0%	-4	5.2µM*	-2%	5
COc1ccccc1OCCNC1CCCC1	4%	10	-16%	.	6
COc1ccc(NC(=O)/C(=C/c2ccc3c(c2)OCO3)NC(C)=O)cc1	1%	+	460%	61%	72*
Cc1cc(C)n(-c2ccc(C(=O)Nc3ccc(S(=O)(=O)N(C)C)cc3)cc2)n1	0%	-10	?	15µM*	-6
O=C(CSc1nnc2ccc(-c3ccccn3)nn12)Nc1ccc(F)cc1F	.	.	39%	9%	.
COc1ccc(C2=NN(C(C)=O)C(c3cccs3)C2)cc1OC (centres undefined)	-5%	35*	?	-6%	22*
O=C(CN1CCc2ccccc21)NC(=O)NCc1ccccc1	-2%	3	?	27%	4
O=C(/C=C/c1ccccc1Cl)Nc1cccnc1	-10%	80*	161%	115%	60*
SMILES	LmPK inhibitor	Shiga inhibitor	Pf growth 96h	Pf growth 48h	CHX counter
CCc1ccc(NC(=O)N2CCN(C(=O)C3CCCO3)CC2)cc1 (centres undefined)	-3%	9	15%	62%	-2
O=C1N(Cc2cccc(Cl)c2)C[C@@H]2C[C@@H](c3cccn3-c3cccnc3)N3CCC[C@@]123	-2%	-6	18%	9.3µM*	1
CC(=O)N(CCc1cccc(C)c1)Cc1cc2cc(C)ccc2[nH]c1=O	2%	-4	251%	-4%	-3
O=C(CSc1nnc(-c2ccco2)o1)c1ccc[nH]1	-2%	110*	i	275%	50*
COc1cccc(COC(=O)c2nn(-c3ccccc3)nc2N)c1	2%	1	-3%	-7%	1
C=CCn1c(SCC(=O)NC(=O)c2cccc([N+](=O)[O-])c2)nnc1-c1ccccc1	-2%	23	28%	4%	-3
Cc1cc(-c2ccccc2)nc(N/N=C/c2ccc([N+](=O)[O-])cc2)n1	1%	-5	?	0%	-2
COc1ccccc1NC(=O)COC(=O)c1ccc(S(=O)(=O)NCc2ccco2)cc1	1%	31	-2%	5%	23
Cc1ccc(NS(=O)(=O)Cc2ccccc2)cc1Cl	-3%	-4	?	-17%	-1
CC1CCN(C(=O)CCCOc2ccc(Cl)cc2)CC1	-1%	55*	345%	83%	33*
CC(C)Oc1ccc(/C(O)=C2/C(=O)C(=O)N(CCN3CCNCC3)C2c2ccc(C(C)C)cc2)cc1 (centres undefined)	3%	-2	22%	4%	-2
O=C(Nc1ccccc1F)c1ccc(S(=O)(=O)NCC2CCCO2)cc1 (centres undefined)	1%	63	40%	-7%	3
Cc1cccc(-c2noc(CN(C)C(=O)COc3ccccc3)n2)c1	1%	15	29%	25%	9
CCc1ccc(CN(C)C(=O)c2cc(COc3ccc(OC)cc3Cl)on2)nc1	-7%	84*	7%	29%	68*
O=C(O)c1cccc(NC(=O)c2ccc(Cl)c(S(=O)(=O)N3CCCCCC3)c2)c1	3%	101*	?	i	50*
O=[N+]([O-])c1ccc(C(=S)N2CCCC2)cc1	0%	14	-5%	11%	7
c1ccc(-c2nc(N3CCOCC3)c3ccccc3n2)nc1	0%	-5	?	7.4µM*	16
COC(=O)CSc1nc(C)c(C(C)=O)cc1C#N	-1%	46	57%	56%	24*
COc1ccc2nc(Nc3nc(C)c(C(C)=O)s3)sc2c1	-1%	108*	2%	?	55*
Cn1nnnc1SCc1nc2ccccc2[nH]1	-2%	62	128%	29%	34*
COc1ccccc1N1CCN(CCCCNC(=O)c2ccc3ccccc3c2)CC1	.	.	4.1µM*	?	.
CC(=O)Oc1c(C)cc(OCC(O)CNC(C)C)c(C)c1C (centres undefined)	.	-9	16%	-1%	2
CC1CCN(C(=O)COC(=O)c2ccccc2NC(=O)c2ccco2)CC1	1%	101*	-11%	44%[5.75 µM]	44*
CCOc1ccc(C2C(C(=O)Nc3ccccc3)=C(C)N=c3s/c(=C/c4cccc(OCC(=O)O)c4)c(=O)n32)cc1 (centres undefined)	7%	8	?	0.47µM*	10
COC(=O)c1ccc(NC(=O)CCCCCn2nnc3ccccc3c2=O)cc1	-4%	10	3.3µM*	5.2µM*	8
SMILES	LmPK inhibitor	Shiga inhibitor	Pf growth 96h	Pf growth 48h	CHX counter
O=C(Nc1ccc(NC(=O)c2cccs2)cc1Cl)c1ccco1	7%[11.5 µM]	96*	13%	86%	38*
O=C(O)C1CC=CCC1C(=O)Nc1cccc(C(=O)N2CCCCC2)c1 (centres undefined)	-1%	-2	192%	14%	-2
Cc1ccsc1/C=C1\SC(N)=NC1=O	-9%	25	128%	2%	20*
COC(=O)C(NC(=O)c1ccccc1)=C(C)C	3%	-10	4.1µM*	8%	-1
COc1ccc(-c2noc(N3CCC(C(=O)Nc4ccc(OC)cc4OC)CC3)n2)cc1	-6%	-1	18%	-14%	-2
O=C(Nc1ncccc1O)C1CCN(S(=O)(=O)c2ccc3ccccc3c2)CC1	.	.	-3%	?	.
